Hits are enriched below; roughly 11% of the tested compounds scored in any of these assays.
HCV inhibitor: qHTS Assay for Inhibitors of Hepatitis C Virus (HCV); Huh7.5.1 HCVcc-Cre infection, luciferase reporter, 44 h; Potency, µM (series often up to 41.8 µM), for the others: top-dose activity change, negative = inhibition, usual class: inhibitors; 340,000 compounds, 3.4% hits
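Cells seeded at 1,000/well and cultured 4 h, then compounds added followed by HCVcc-Cre virus (~0.5 moi). After 44 h further culture, luciferase substrate was added, plates held 15 min at room temperature, and luminescence read for 15 sec.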
Pf growth 48h: Primary qHTS for delayed death inhibitors of the malarial parasite plastid, 48 hour incubation. P. falciparum luciferase growth in erythrocytes, 48 h. Potency, µM (series often up to 28.7 µM), without a hit: at the top dose activity change, negative = inhibition, most hits filed as inhibitors. 310,000 compounds, 5.9% hits
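Luminescence readout; reporter = integrated firefly luciferase in P. falciparum. RBC culture at 2% hematocrit, 0.1% parasitemia final, 37 C/5% CO2; decreased signal taken as growth inhibition.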
AMA1-RON2 inh: qHTS for Inhibitors of AMA1-RON; Towards Development of Antimalarial Drug Lead: Primary Screen; 360,000 compounds, 0.2% hits; Plasmodium falciparum AMA1 (3D7) - RON2 peptide interaction; AID 720542, 2013; AlphaScreen AMA1-biotinylated RON2 peptide binding; Potency, µM (highest dose often 58.2 µM), for the others: top-dose activity change, negative = inhibition, actives largely listed as inhibitors;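 further: 0% = vehicle wells and -100% = peptide control; nearly all actives have a fitted effect of over 45% in size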
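AMA1 (3D7) with his tag at 25 nM final met compounds first, then biotinylated RON2 peptide at 25 nM; detection used donor plus acceptor beads, 10 µg/mL apiece, read by AlphaScreen after 30 min at room temperature.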
Pf growth 96h: Primary qHTS for delayed death inhibitors of the malarial parasite plastid, 96 hour incubation | P. falciparum luciferase reporter growth, 96 h | Potency, µM (highest dose often 28.7 µM), inactives show at the top dose activity change, negative = inhibition, usual class: inhibitors | 320,000 compounds, 6.9% hits | AID 504834, 2011
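P. falciparum expressing integrated firefly luciferase, in erythrocytes at 2% hematocrit, 0.05% parasitemia, incubated with compounds 96 h at 37 C, 5% CO2. Growth inhibition read as loss of luminescence; two-generation exposure targets delayed-death apicoplast inhibitors.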
Starred values were filed as active, the others as inactive; u = inconclusive; x = not tested or not shown; [ ] = dose if it differs, or a comment. The call rests on the fitted dose curve; in most records, active means well fitted curve in the direction sought with a large enough effect; inconclusive means small, poorly fitted or top-dose-only effect, or another doubt; inactive means no such curve, though single readings can be large; an effect the other way counts as inactive or inconclusive. Unless noted, on the % scale 0 is the no-effect control and ±100 the full control effect; potency means the concentration at half of the fitted maximal effect.

SMILES	HCV inhibitor	Pf growth 48h	AMA1-RON2 inh	Pf growth 96h
C=CCOc1ccc(CN(C)C(=O)CNC(=O)c2ccc(-c3ccccc3)cc2)cc1	11µM*	13µM*	-4%	-29%
Cc1ccc(N2C(=O)C3C4C=CC(CC4)C3C2=O)c([N+](=O)[O-])c1 (centres undefined)	2%	31%[0.00184 µM]	9%	-2%
N#C/C=C(/N)c1ccc(Br)cc1	19%	13µM*	-8%	10µM*
Nc1c([N+](=O)[O-])cnnc1-c1ccccc1	29%	-10%	0%	u
Cc1ccc(C)c(SCC(=O)OCC(=O)NCCNC(=O)COC(=O)CSc2cc(C)ccc2C)c1	-6%	-11%	2%	3%
CCOC(=O)C1(CC2CC2)CCN(C(=O)c2cc(C)nc3ccc(CC)cc23)CC1	-16%	u	57%	2.1µM*
COc1ccc(/C=C/C(=O)C23CC4CC(CC(C4)C2)C3)cc1CN1CCOCC1	u	13µM*	u	21%
Cc1ccc(N2C(=O)C3CC(c4ccccc4)=C4C5C=CC(C6C(=O)N(c7ccc(C)cc7)C(=O)C56)C4C3C2=O)cc1 (centres undefined)	4%	13µM*	-13%	u
Cc1noc(/C=C/c2ccco2)c1S(=O)(=O)N1CCC(C(=O)N2CCc3ccccc3C2)CC1	11µM*	9.3µM*	-13%	u
CCc1nc2ccc(C(=O)NCCCN3CCCC3=O)cn2c1N(CC)C(=O)NCCc1ccccc1	x	x	12%	x
CCOc1ccc2nc(N3CCCC(C(=O)NCCCN4CC(C)CC(C)C4)C3)sc2c1 (centres undefined)	u	u	-1%	u
C[C@H](NC(=O)N1CCn2c1nc1ccccc12)C(=O)N1CCCCC1	10%	13%	127%	23%
Cc1ccc2c(c1)c1c3n2CCN(C(=O)CCl)C3CCC1 (centres undefined)	22µM*	u	-5%	u
COc1ccc(N=Nc2ccc3ccccc3c2)c(O)c1	-11%	146%	u	103%
COC(=O)[C@]12CCCCC=C1N(Cc1ccc3c(c1)OCO3)C(=O)[C@H](CC(=O)N1CCN(C(=O)C3CC3)CC1)C2	x	x	3%	x
CN1CCc2c(sc3c2c(=O)n(-c2ccc(Cl)cc2)c2nncn32)C1	9%	-9%	10%	x
CCOC(=O)C1=C(C)NC2=C(C(=O)CC(c3cccs3)C2)C1c1cccs1 (centres undefined)	u	4.1µM*	25%	u
CC(C)(C)NC(=O)C(c1ccncc1)N(C(=O)Cn1nnc(-c2ccc(F)cc2)n1)c1cccc(F)c1 (centres undefined)	-1%	u	13%	0%
O=C(NCc1ccccc1)C(c1ccc(O)cc1)N(C(=O)Cn1nnc(-c2cccs2)n1)c1ccc2c(c1)OCCO2 (centres undefined)	u	12µM*	-1%	-8%
Cc1ccc(C2CN(C)C3(C(=O)Nc4ccccc43)C23COc2ccccc2C3=O)cc1 (centres undefined)	2%	15µM*	-18%	u
CCOc1ccc(N2C(=O)C3CCCN3C2=S)cc1 (centres undefined)	15%	u	-15%	-39%
O=C(N/N=C/c1ccc(OC(F)F)cc1OC(F)F)NC1CCCCC1	u	10µM*	5%	u
COc1ccc(C(=O)N2CCC(C(=O)NC3CC3)CC2)cc1	5%	22%	9%	20%
CC1(C(=O)NS(=O)(=O)c2ccccc2Cl)CCN1C(=O)CCC1CCCC1 (centres undefined)	x	x	0%	x
O=C(NC1CCCC1)C(c1ccccc1)N(C(=O)c1ccno1)c1ccccc1 (centres undefined)	0%	-15%	2%	7.4µM*
COCCn1c(SCC(=O)N2CCCC2=O)nnc1-c1ccncc1	x	x	-1%	x
Cc1ccc(CCNC(=O)CS(=O)Cc2nc(-c3cccs3)oc2C)cc1 (centres undefined)	1%	-9%	14%	-7%
CCCN(CCC)CCCNC(=O)c1cc2c(=O)n(CC)c3ccccc3c2s1	7.9µM*	-18%[0.00184 µM]	20%	u
Cc1ccc(-n2c(C)cc(/C=C3\SC(=O)NC3=O)c2C)cc1	11%	107%	0%	32%
O=C(O)C1=C[C@H](c2csc3ccccc23)C[C@H](OCCCCO)O1	37%	16%	-4%	3%

Source: PubChem BioAssay
